Only some compounds are listed: those with a hit (about 0.45% of all), similar ones and a draw of the others.
FMDV RLuc = antivirals against foot and mouth disease virus replicon | FMDV replicon cells, Renilla luciferase signal | Potency, µM (top dose mostly 57.5 µM), for the others: top-dose activity change, negative = inhibition, actives largely listed as inhibitors | 120,000 compounds, 0.32% hits | AID 1745857; also: nearly all actives have a fitted effect of over 55% in size
FMDV FLuc = FMDV antiviral activity by firefly signal; 120,000 compounds, 0.23% hits; Potency, µM (doses to about 57.5 µM), for the others: at the highest dose activity change, negative = inhibition, hits mostly inhibitors; FMDV antiviral cell assay, firefly luciferase signal; also: nearly all actives have a fitted effect of over 60% in size
* marks the source's active call; other numbers are inactive results; [ ] = remark or other dose. Calls follow the shape of the full dose curve. % is scaled to controls: 0 for no effect and ±100 for the full control effect; potency is read from the fitted curve at half-maximal effect.

COc1ccc(NC(=O)COc2ccc(Cl)cc2Cl)c2cccnc12 was read as FMDV RLuc inconclusive and FMDV FLuc 2.5µM*.
CCc1cccc(OCC(O)Cn2cnc3c2c(=O)n(C)c(=O)n3C)c1 (centres undefined) was read as FMDV RLuc -28% and FMDV FLuc -28%.
C[Si](C)(C)CN1CCN(CC(=O)Nc2ccccc2Cl)CC1 was read as FMDV RLuc -12% and FMDV FLuc -20%.
For CC(=O)c1c(C)[nH]c(C(=O)C(C)OC(=O)c2ccc(F)cc2)c1C (centres undefined) the results were FMDV RLuc -6%[1.06 µM] and FMDV FLuc -24%.
For Cc1cccc(-c2nnc(SCCC(=O)O)o2)c1 the results were FMDV RLuc -9% and FMDV FLuc 1µM*.
Screening O=C(CSc1nc(-c2ccco2)nc2ccccc12)N1CCCCCCC1 returned FMDV RLuc 32% and FMDV FLuc 6%.
`CC(C)c1ccc(NC(=O)Cn2c(=O)oc3cc(S(=O)(=O)N4CCCC4)ccc32)cc1` gave FMDV RLuc inconclusive and FMDV FLuc 6.3µM*.
Fc1ccccc1-c1nc(-c2cccc(Br)c2)no1 was read as FMDV RLuc 9% and FMDV FLuc 0%.
Screening O=C(O)c1cc(NCc2ccccc2OCc2ccccc2)ccc1N1CCOCC1 returned FMDV RLuc 35% and FMDV FLuc 6%.
For Cc1cccc(C(=O)n2nc(NCc3cccs3)nc2NCc2cccs2)c1 the results were FMDV RLuc 36% and FMDV FLuc 2%.
`N#Cc1c(NC(=O)c2nn(-c3ccccc3)c(=O)c3ccccc23)sc2c1CCCC2` gave FMDV RLuc 1% and FMDV FLuc -4%.
COc1ccccc1C1NC(=S)NC2=C1CCc1ccccc12 (centres undefined) was read as FMDV RLuc -15% and FMDV FLuc -18%.
Screening Cc1cccc(-c2cc(C(=O)Nc3cccc(C)n3)c3ccccc3n2)c1 returned FMDV RLuc -6% and FMDV FLuc 7%.
For COc1ccc(-c2c(C)c3cc(OS(=O)(=O)c4ccc(C)cc4)ccc3oc2=O)cc1 the results were FMDV RLuc inconclusive and FMDV FLuc -31%.
CCOc1ccc2c(=O)c(Oc3cccc(OC)c3)c(C)oc2c1 was read as FMDV RLuc 36% and FMDV FLuc 19%.
CCC(C)c1ccc(-c2csc(NC(=O)c3cnc4c(c3)c(=O)n(C)c(=O)n4C)n2)cc1 (centres undefined) was read as FMDV RLuc -8% and FMDV FLuc 119%.
`CCC(C)NC(=O)N(C)C1CCN(c2ccc(Cl)cc2)CC1` (centres undefined) gave FMDV RLuc 13µM* and FMDV FLuc inconclusive.
`N#Cc1nc(/C=C/c2cccs2)oc1NC1CC1` gave FMDV RLuc 3% and FMDV FLuc 55%.
c1cncc(-c2nc(Sc3ccc4c(c3)OCCCO4)c3ccccc3n2)c1 was read as FMDV RLuc inconclusive and FMDV FLuc -18%.
`CCN(CC)S(=O)(=O)NCc1ccnc(N2CCN(c3ccc(F)cc3)CC2)c1` gave FMDV RLuc 10µM* and FMDV FLuc inconclusive.
Screening CCc1ccccc1NC(=O)c1ccc(Cn2nc(N3CCN(c4ccccc4)CC3)ccc2=O)o1 returned FMDV RLuc 32µM* and FMDV FLuc inconclusive.
CC(C)c1ccc(C2C(C#N)=C(N)Oc3c2ccc2ccccc32)cc1 (centres undefined) was read as FMDV RLuc 27% and FMDV FLuc 21%.
Screening CC1C/C(=N/NC(=S)Nc2ccc(SC(F)F)cc2)CC(C)(C)C1 (centres undefined) returned FMDV RLuc 14% and FMDV FLuc 159%.
For CCCn1ccc2c(OCC(=O)NCc3ccc(C)cc3)cccc2c1=O the results were FMDV RLuc 13% and FMDV FLuc -10%.
`N#CC1=C(N)n2ncnc2NC1c1ccccc1Cl` (centres undefined) gave FMDV RLuc -11% and FMDV FLuc -10%.
Screening CC1CCCCC1NC(=S)Nc1cccc2cnccc12 (centres undefined) returned FMDV RLuc inconclusive and FMDV FLuc 14µM*.
Screening Cn1c(=O)c2c(ncn2Cc2ccc(Cl)c(Cl)c2)n(C)c1=O returned FMDV RLuc inconclusive and FMDV FLuc -28%.
For CCOC(=O)N1CCc2c(sc(NCc3ccc(OC)c(OC)c3OC)c2C(=O)Nc2ccc(OC)cc2OC)C1 the results were FMDV RLuc 9% and FMDV FLuc -26%.
Screening Cc1ccc(-n2nnnc2Sc2nnnn2-c2ccccc2)c(C)c1 returned FMDV RLuc 25µM* and FMDV FLuc inconclusive.
Screening Cc1cc(C(=O)Nc2c(C)nn(Cc3ccc(F)cc3)c2C)no1 returned FMDV RLuc 4% and FMDV FLuc 1%.
Screening CCOc1ccc(OC(=O)c2c(-c3ccccc3Cl)noc2C)cc1 returned FMDV RLuc inconclusive and FMDV FLuc 28µM*.
Screening C=CC#CC[N+](C)(C)CC#Cc1cccc2ccccc12 returned FMDV RLuc -6% and FMDV FLuc 4%.
Screening Cc1ccc(C)c(Nc2cc(C(=O)NCCCN(C)C3CCCCC3)c3ccccc3n2)c1 returned FMDV RLuc 32µM* and FMDV FLuc -14%.
For Cc1cc(NC(=O)COC(=O)C2(c3ccccc3F)CCCC2)no1 the results were FMDV RLuc 5% and FMDV FLuc 1%.
For O=S(=O)(Nc1nc2ccccc2nc1Nc1ccc(F)cc1)c1cccc(Cl)c1 the results were FMDV RLuc inconclusive and FMDV FLuc 6.3µM*.
`CCOC(=O)c1ccc(Oc2c(C(F)(F)F)oc3cc(O)ccc3c2=O)cc1` gave FMDV RLuc 25µM* and FMDV FLuc inconclusive.
Cc1c(CC(=O)Nc2ccc3c(c2)OCO3)c(=O)oc2c(C)c(O)ccc12 was read as FMDV RLuc 8% and FMDV FLuc 27%.
C=C(C)COc1ccc2c(C)c(CCC(=O)NCc3ccc(S(N)(=O)=O)cc3)c(=O)oc2c1 was read as FMDV RLuc 7.1µM* and FMDV FLuc 4.5µM*.
COc1ccc(CCNCc2ccc(Cl)cc2)cc1 was read as FMDV RLuc 8.9µM* and FMDV FLuc 2%.
For O=C(Nc1ccc(C23CC4CC(CC(C4)C2)C3)cc1)c1ccccc1Cl the results were FMDV RLuc 7% and FMDV FLuc -10%.
CCCCn1nnc(NC(=O)COc2ccc(C(C)(C)C)cc2)n1 was read as FMDV RLuc 6% and FMDV FLuc 18%.
For COc1ccc(-c2nc(C)c(-c3ccccc3)s2)cc1OC the results were FMDV RLuc -5%[1.06 µM] and FMDV FLuc 232%.
COc1ccc(N2CCN(C(=O)CCc3c(C)nc4cc(-c5ccc(Cl)cc5)nn4c3C)CC2)cc1 was read as FMDV RLuc -5% and FMDV FLuc 32µM*.
For Nc1nccnc1C(=O)NCc1ccc(OCc2cccc(F)c2)cc1 the results were FMDV RLuc 11µM* and FMDV FLuc inconclusive.
CCS(=O)(=O)c1ncc(Cl)c(C(=O)N(Cc2ccccc2)C2CCS(=O)(=O)C2)n1 (centres undefined) was read as FMDV RLuc 25µM* and FMDV FLuc inconclusive.
`Cc1ccc(C(C)C)c(OCC(O)Cn2cnc3c2c(=O)n(C)c(=O)n3C)c1` (centres undefined) gave FMDV RLuc 25µM* and FMDV FLuc 25µM*.
Cc1cccc(C(=O)NNC(=S)NC(=O)c2ccc(C(C)(C)C)cc2)c1 was read as FMDV RLuc -1% and FMDV FLuc 51%.
Screening Cc1ccc2cc(C(=O)NCC3CCN(C(C)C)C3)[nH]c2c1 (centres undefined) returned FMDV RLuc -9% and FMDV FLuc 18%.
Screening Cc1cc(C)c(NC(=O)C2=Cc3sc4c(c3CS2)CCCC4)c(C)c1 returned FMDV RLuc 3% and FMDV FLuc -7%.
Screening Cc1ccc(N/N=C/c2cccc(C(F)(F)F)c2)cc1Cl returned FMDV RLuc 9% and FMDV FLuc 3%.
